# In the supplement of paper PMC3334620:
# Over roughly 33,000 sequences, “E-score (-0.5 to 0.5)” has its median near -0.053; the highest 2% begin near 0.37. The list comes from a sample in which the highest values are over-represented; it also holds similar and randomly drawn sequences.
# Target: Hap1 (UniProt P0CE41)
# Experiment: PBM E-score (8-mer binding enrichment) (E-score (-0.5 to 0.5)); higher = stronger / more preferred TF binding
# Details: protein concentration: 200 nM; construct: GST-DNA-binding domain
# How it was run: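 The E-score, a modified Wilcoxon-Mann-Whitney statistic, was computed by the Universal PBM Analysis Suite for every ungapped eight-base word pooled with its reverse complement. Scans behind it were normalised with masliner after bound GST-tagged yeast transcription factors were detected with fluorescent anti-GST. The proteins, at about 100-200 nM, had been applied to universal all-10-mer Agilent arrays made double-stranded by primer extension.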
# UniProt P0CE41, sequence (P0CE41 whole entry): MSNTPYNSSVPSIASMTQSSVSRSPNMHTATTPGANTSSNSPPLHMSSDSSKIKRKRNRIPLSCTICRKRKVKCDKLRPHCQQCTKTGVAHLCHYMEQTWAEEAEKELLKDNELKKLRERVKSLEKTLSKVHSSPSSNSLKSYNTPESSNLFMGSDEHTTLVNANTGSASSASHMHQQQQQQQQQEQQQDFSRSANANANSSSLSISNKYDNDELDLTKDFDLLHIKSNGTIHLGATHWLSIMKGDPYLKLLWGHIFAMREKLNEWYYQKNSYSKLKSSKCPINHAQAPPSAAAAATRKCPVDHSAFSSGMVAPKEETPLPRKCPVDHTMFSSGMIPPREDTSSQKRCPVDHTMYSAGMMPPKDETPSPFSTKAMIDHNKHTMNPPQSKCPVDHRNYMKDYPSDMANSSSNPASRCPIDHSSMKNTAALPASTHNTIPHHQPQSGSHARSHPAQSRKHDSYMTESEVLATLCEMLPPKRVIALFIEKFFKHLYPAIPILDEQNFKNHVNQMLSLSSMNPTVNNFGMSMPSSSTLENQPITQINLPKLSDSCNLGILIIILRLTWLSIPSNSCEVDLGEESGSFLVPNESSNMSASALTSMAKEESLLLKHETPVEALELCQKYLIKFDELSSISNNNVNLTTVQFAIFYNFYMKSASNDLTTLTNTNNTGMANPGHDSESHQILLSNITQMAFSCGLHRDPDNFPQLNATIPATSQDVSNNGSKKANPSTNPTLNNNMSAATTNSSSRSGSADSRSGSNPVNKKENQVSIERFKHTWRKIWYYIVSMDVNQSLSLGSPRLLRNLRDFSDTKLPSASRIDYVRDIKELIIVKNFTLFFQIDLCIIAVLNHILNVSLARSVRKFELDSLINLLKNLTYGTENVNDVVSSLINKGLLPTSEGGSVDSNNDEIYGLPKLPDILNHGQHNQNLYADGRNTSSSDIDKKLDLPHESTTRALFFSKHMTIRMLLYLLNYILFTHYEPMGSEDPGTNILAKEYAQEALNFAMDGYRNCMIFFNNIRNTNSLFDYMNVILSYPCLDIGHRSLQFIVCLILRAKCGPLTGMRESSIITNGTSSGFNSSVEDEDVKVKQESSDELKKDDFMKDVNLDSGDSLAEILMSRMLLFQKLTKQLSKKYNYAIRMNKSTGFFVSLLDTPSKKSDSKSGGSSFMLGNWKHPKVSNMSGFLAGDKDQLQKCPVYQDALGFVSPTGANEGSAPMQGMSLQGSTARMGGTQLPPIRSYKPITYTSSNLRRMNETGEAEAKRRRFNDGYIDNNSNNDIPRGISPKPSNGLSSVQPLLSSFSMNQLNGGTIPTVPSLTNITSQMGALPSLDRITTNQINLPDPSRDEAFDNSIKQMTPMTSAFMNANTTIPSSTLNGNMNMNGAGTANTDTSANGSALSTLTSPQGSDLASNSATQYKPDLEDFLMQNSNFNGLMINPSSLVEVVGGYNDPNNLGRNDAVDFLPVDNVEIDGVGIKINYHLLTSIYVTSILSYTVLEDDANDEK
row,Sequence,PBM E-score
1,CCCCGAGC,0.351
2,CCCCGGTA,0.334
3,CAACGGAA,0.285
4,GAACTGTA,-0.00641
5,GCGGCGGA,0.382
6,AGGAATTA,0.17
7,GAATCAGC,-0.175
8,GCTCCGAA,0.367
9,GGCCAGCA,-0.0771
10,GAGCGTGA,-0.183
11,TCCCCCGA,0.393
12,GGGTCGTA,0.0749
13,ACTAGTCA,-0.241
14,CCGGGGTA,0.301
15,ACGATAGG,0.0214
16,GATCCGTA,0.225
17,CCGGGGCC,0.318
18,CCGATAAA,0.461
19,CCCCTCCC,-0.00587
20,AGGTTATA,-0.0688
21,ATTCCGAC,0.307
22,CAATTCTG,-0.284
23,CGCCGTAA,0.283
24,TCGACCCA,-0.221
25,GGCCCGCA,0.157

row,Sequence,PBM E-score
1,GGCTCTAC,0.0591
2,CCGGTATA,0.425
3,ACCGGTCG,0.289
4,AAACTGCC,-0.0803
5,CCCCGGAG,0.393
6,AGTCCGCG,0.297
7,ATTCTCCC,0.0268
8,ATATCGCC,0.414
9,GGTTCGAA,0.00151
10,CCCCCGGG,0.324
11,ACCGGCGC,0.267
12,AGCCGGCG,0.352
13,CCCGTTAA,0.297
14,AGCCCGGC,0.272
15,AACTATGG,-0.0562
16,CTCCGGTC,0.431
17,TAAAAGGA,-0.0643
18,CGGAGTTC,0.394
19,ACCGAGAA,0.271
20,CAGGACGC,-0.246
21,AGGAGTAG,-0.195
22,AGATTCGA,-0.117
23,CGCTTTGA,0.0268
24,AATCGGAA,0.364
25,TATTTGGA,-0.215

row,Sequence,PBM E-score
1,CGCGGGAG,0.0987
2,ATCCGACC,0.307
3,AATCGGCA,0.224
4,CGTGATAA,-0.0733
5,AGCAATAT,-0.105
6,CCGGGGCA,0.312
7,AATCGCCG,0.395
8,CCTCCGGC,0.399
9,AATCCGGA,0.433
10,AACCCCGC,0.371
11,AGCCCGGG,0.36
12,AGCCGGGA,0.231
13,AGCGGCAA,0.0491
14,AGGTCCGG,0.396
15,AAAGCCTG,-0.184
16,CGCGGAGA,0.397
17,GCCAACAC,0.0365
18,CAGATCCC,0.0493
19,AGATGAAC,-0.115
20,GAAGGCAA,-0.137
21,GACACAGA,0.0169
22,AGGATTTA,0.227
23,CTACATGA,-0.187
24,GTTCGGTA,0.249
25,AGGTTGGC,0.00268

row,Sequence,PBM E-score
1,ATGAAGAA,-0.136
2,CTCCCGGC,0.33
3,AAAGACAC,-0.0224
4,ACGCCTAC,-0.0649
5,CGCCCGGA,0.4
6,CGGCAATA,0.408
7,AATAGATG,-0.118
8,CAGTTGAG,-0.225
9,CTTTAACC,-0.0789
10,TATCGGCA,0.425
11,GCGCCGAA,0.359
12,CCGCGGAC,0.383
13,ATGCCTTG,-0.2
14,ACCGGCCG,0.439
15,AAAAGCCC,0.138
16,GCCGATAA,0.449
17,GCCCCGGA,0.391
18,AAAACCCT,-0.0696
19,GTAACGCA,0.0607
20,CCCTCGTA,-0.0221
21,AGTAGCGG,0.216
22,ACTTCCGA,0.31
23,GAACCATA,-0.0291
24,CGACCGGC,0.232
25,GTTCCATA,-0.0357

row,Sequence,PBM E-score
1,GCCGAACA,0.233
2,GGGATATA,0.21
3,ATTTTGAC,-0.0308
4,GGCCGGTA,0.344
5,AACCGAGC,0.371
6,AGCCGGTA,0.414
7,CATCGGGA,0.223
8,AAAACCCC,0.187
9,ACGGAATC,0.28
10,AGCCAGGC,-0.141
11,AGGAACTA,-0.0416
12,AATCCGGT,0.418
13,ACGGGTTA,0.0135
14,CTGATATC,0.26
15,CCCCACTC,-0.186
16,CATATCGC,0.179
17,CCGAGCGA,0.36
18,GGAAATAA,0.413
19,CGAGATAC,0.188
20,ACCTCGGG,0.26
21,CAGCGCGC,0.057
22,AAACCCTA,-0.136
23,CGCGTTGC,0.159
24,ATGTCCGA,0.463
25,CCGATAGC,0.372

row,Sequence,PBM E-score
1,ACCGTGAA,0.126
2,ACAGGAGA,-0.131
3,GCATCTTA,-0.0356
4,GGAGTATA,0.206
5,AAATCGGA,0.344
6,CGAGGCCA,0.022
7,CCCCGGAA,0.272
8,AAGCTCGG,0.36
9,AGACAAAC,-0.0936
10,CACCCCGG,0.264
11,AGCGAACT,-0.137
12,GCGGTGTA,-0.063
13,GCCTCGGA,0.331
14,CCGATACG,0.42
15,AATTACCG,0.374
16,AAACTCCT,-0.1
17,AAGCCCGC,0.337
18,CTCGGATC,0.383
19,GGGATACC,0.196
20,GCTCCGTA,0.297
21,CCTCCGAG,0.335
22,AAAAGCCG,0.414
23,AAACTCCA,-0.0578
24,AGAGCGAT,0.0667
25,ATATCGGG,0.436

row,Sequence,PBM E-score
1,ACGATTGG,-0.123
2,AGGCCGAC,0.32
3,ATACGGTG,0.0257
4,CTAAAACC,0.291
5,AACGGACC,0.327
6,ATCCGAGC,0.356
7,CAACCCAC,-0.131
8,ATCGGGTC,0.343
9,GATGCGAA,-0.0227
10,GCAACTTA,0.0419
11,CAGTAGAA,-0.229
12,ACCGTCCG,0.381
13,ACGCCCCG,0.193
14,ACGGCGGA,0.273
15,ACCCAACG,-0.0503
16,CATCGGTC,0.278
17,CTCTCGGC,0.318
18,CGGAAAAA,0.4
19,ACTCCTAT,-0.141
20,TACGCCGA,0.301
21,GGTAGGAC,0.0611
22,ATGCGCTA,-0.0961
23,AAATTCCC,0.145
24,CATCCAGG,-0.183
25,CGGTGAGA,0.12
